# Source: PubChem BioAssay (National Center for Advancing Translational Sciences (NCATS))
# An excerpt weighted towards active compounds, which were near 2.4% of everything screened.
# D2 PAM-1 – positively modulates the human D2 dopamine receptor allosterically; P14416; HEK293 T-REx D2, calcium flux, EC20 dopamine potentiation; potentiation, % at 10 µM; 340,000 tested, 0.34% active; AID 485347;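 active means potentiation over 3 SD above the plate norm, cut at about 30% in these data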; further: 0% is about no effect
# Target sequence (P14416 whole entry, looked up): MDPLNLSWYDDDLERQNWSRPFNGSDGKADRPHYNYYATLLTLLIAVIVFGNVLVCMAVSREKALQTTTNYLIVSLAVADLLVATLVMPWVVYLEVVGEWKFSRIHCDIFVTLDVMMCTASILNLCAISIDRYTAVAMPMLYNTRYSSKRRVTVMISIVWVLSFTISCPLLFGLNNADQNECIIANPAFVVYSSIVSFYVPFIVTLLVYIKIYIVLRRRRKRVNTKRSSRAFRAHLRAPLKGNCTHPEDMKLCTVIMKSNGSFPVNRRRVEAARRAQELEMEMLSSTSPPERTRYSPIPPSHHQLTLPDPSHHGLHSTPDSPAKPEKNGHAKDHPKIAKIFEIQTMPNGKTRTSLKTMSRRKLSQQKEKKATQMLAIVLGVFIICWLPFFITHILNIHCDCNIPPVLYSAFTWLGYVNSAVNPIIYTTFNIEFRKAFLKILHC
#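 Potentiation of an EC20 dopamine calcium response is measured in a force-coupled, tetracycline-inducible Hek293 Trex D2 line. Compound-only kinetic reads over 180 s flag agonists before dopamine addition.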
# D2 ag-1 – agonists of human D2 dopamine receptor | P14416 | HEK293 T-REx D2 cells, calcium flux agonist mode | activation, % at 2 µM | 340,000 tested, 0.53% active | AID 485358;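 active means activation over 3 SD above normal in the single-dose calcium agonist read, cut at about 30% in these data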; further: 0% is about no effect
#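 In this primary screen, compounds producing a positive calcium signal within 180 s of addition to tetracycline-induced, force-coupled HEK293 Trex D2 cells are flagged; cells are dye-loaded with a no-wash calcium kit beforehand.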
# D2 PAM-2 – human D2 receptor positive allosteric modulation | 360,000 tested, 0.23% active | AID 624464 | potentiation, % (no concentration beside the values) | P14416 | DiscoveRx D2 beta-arrestin cells, luminescence, 90 min; 100% = 57 uM dopamine signal; in the data active means potentiation above about 50%
#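 D2 cells co-treated with compound plus 50 nM dopamine (EC20) for 90 min at 37 deg C to detect potentiation. Beta-arrestin recruitment was read as enzyme-fragment luminescence after 1 h at ambient temperature. Full response was set by 57 uM dopamine.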
# D2 antag – D2 dopamine receptor (human) antagonism. 340,000 tested, 2% active. HEK293 TREx D2 cells, calcium flux, dopamine EC80. inhibition, % at 10 µM. AID 485344; in the data active means inhibition above about 30%; inactive means below that, where a call was filed; further: 0% is about no effect
#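 Inhibition of EC80 dopamine-driven calcium flux, recorded kinetically, defines activity here; cells are a tetracycline-induced HEK293 T-REx line expressing force-coupled D2.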
# D2 ag-2 – activates the human D2 dopamine receptor; P14416; DiscoveRx PathHunter D2 beta-arrestin, luminescence, 90 min; 100% = 57 uM dopamine signal; activation, % (no concentration beside the values); 360,000 tested, 0.084% active; in the data active means activation above about 40%
#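 DiscoveRx PathHunter D2 beta-arrestin cells (2,100/well) attached overnight, then compound-stimulated 90 min at 37 C in HBSS/10 mM HEPES/0.1% Tween-20 buffer; beta-galactosidase complementation read by luminescence after 1 h at ambient temperature. Dopamine 57 uM final (EC100) as control.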
# The depositor's hits bear a star; ? = inconclusive; · = no result given; ! = not active in a repeat.
SMILES,D2 PAM-1,D2 ag-1,D2 PAM-2,D2 antag,D2 ag-2
CCCCCCN1CCN(c2ccccc2Cl)CC1,-28,4,-11,76*,2
Nc1c(C(=O)NCc2ccco2)c2nc3ccccc3nc2n1CCN1CCCCC1,30*,3,-9,-8,-1
O=C(c1ccco1)c1cn(Cc2ccc(Cl)cc2)c2ccccc12,-12,-1,-1,31*,-3
COc1cc(Br)cc(CN2CCN(C)CC2)c1O,-29,-1,-18,5,-1
CC(C)[C@@]1(NC(=O)[C@@H]2C=C3c4cccc5[nH]cc(c45)C[C@H]3N(C)C2)O[C@@]2(O)[C@@H]3CCCN3C(=O)[C@H](Cc3ccccc3)N2C1=O,-29,64*,·,80*,·
COc1ccc(CN2CCN(Cc3ccccc3F)CC2)cc1,-17,0,-21,31*,-4
Cc1ccc(S(=O)(=O)N(c2cc(Cl)c(O)c(Cl)c2)P(=O)(OC(C)C)OC(C)C)cc1,31*,0,-8,5,3
CC(C)OP(=O)(OC(C)C)C(O)c1ccc(Br)cc1 (stereo not drawn),-4,-1,104*,0,12
OC(CNC1CCCCC1)C(F)(F)F (stereo not drawn),-2,-1,-4,40*,-2
Cc1ccc(Cn2cccc(C(=O)Nc3ccc(C)c(Cl)c3)c2=O)cc1,12,-2,·,·,·
CC[C@@H](CO)NC(=O)[C@@H]1C=C2c3cccc4[nH]cc(c34)C[C@H]2N(C)C1,·,·,?,·,42*
CC(C)c1ccc(OCC(=O)N2CCN(CCc3ccccn3)CC2)cc1,·,0,·,·,·
COc1ccccc1N1CCN(Cc2ccc3c(c2)OCO3)CC1,·,·,-12,·,7
Cc1ccc2c(c1)C1CN(C)CCC1N2S(=O)(=O)c1ccccc1 (stereo not drawn),-15,-1,-22,44*,-1
CCn1cc(C(=O)O)c(=O)c2ccc(C)nc21,4,0,-6,41*!,-6
Cc1ccc(CNC(=O)CCCn2c(=O)c3sccc3n(CC(=O)Nc3c(C)cccc3C)c2=O)cc1,-3,·,·,·,·
CCN(CC)c1ccc(/C=C/[N+](=O)[O-])cc1,-7,57*,4,1,-4
O=S1(=O)N(Cc2ccccc2)CCCN1Cc1ccc(F)cc1Cl,-4,0,·,·,·
Cc1ccccc1-c1nn2c(=O)cc(CN3CCN(C(=O)COc4ccccc4Cl)CC3)nc2s1,-4,0,·,·,·
CCOC(=O)c1ccc(NC(=O)c2c(O)[nH]c(=O)[nH]c2=O)cc1,0,54*,-6,-2,1
Cc1ccccc1-n1c(C)nc2ccccc2c1=O,31*,0,-2,-6,-3
CCOC(=O)c1c(N)n(CCCOC(=O)c2ccco2)c2nc3ccccc3nc12,9,2,86*,14,?
ON1C2CCCCC2N(O)C1c1ccccc1F (stereo not drawn),3,1,-10,50*,-4
COc1ccc(C(c2c(O)c3ccccc3oc2=O)c2c(C)n(C)n(-c3ccccc3)c2=O)cc1 (stereo not drawn),-4,1,-3,93*,-4
O=c1c2ccccc2nc(/C=C\c2ccc(F)cc2)n1-c1ccccc1F,-4,0,·,·,·
N#Cc1c(Br)n(C2OC(CO)C(O)C2O)c2ncnc(N)c12 (stereo not drawn),·,·,?,·,70*
Cc1nc2ccccc2c(=O)n1-c1ccccn1,9,-1,2,35*,3
CN1CCN(c2oc(-c3ccc(COc4ccccc4)o3)nc2C#N)CC1,10,0,·,·,·
Cc1ccc(Cl)cc1NC(=O)N(Cc1ccc2c(c1)OCO2)C1CCN(Cc2ccccc2)CC1,-19,2,·,·,·
COc1ccc(OCC(=O)N2CCN(Cc3cc(=O)n4nc(-c5ccccc5C)sc4n3)CC2)cc1,15,0,·,·,·
